PubChem BioAssay (NCATS)
Where “and” joins values, the source holds several entries; their conditions need not be identical. Equal entries are not always repeated. Values without a mark were called inactive. Calls of active or inactive are those of the source.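 Rule for the calls: active = compounds whose dose series gives a full or clear partial fitted curve of increased nuclear translocation; inconclusive = weak partial curve or effect only at the top dose; inactive = no dose-dependent translocation response.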

Molecular target: Glucocorticoid receptor (Homo sapiens) (UniProt P04150)
Experiment: GR-GFP Redistribution (AID 450)
Conditions: U2OS GR-GFP nuclear translocation, laser cytometry, 2 h
Excerpt: NIH Molecular Libraries Screening Centers Network [MLSCN]
NIH Chemical Genomics Center [NCGC]
The glucocorticoid receptor (GR) Redistribution assay (BioImage) enables the visualization of GR cytoplasmic to nuclear translocation by the use of a GR-GFP fusion. GR is normally cytosolic, however ligands such as dexamethasone, cause nuclear translocation where the protein binds to response elements and interacts with various co-factors to modulate transcription. Because both functional agonists and antagonists can induce nuclear translocation, this assay can detect ligands regardless of their effects on gene expression. GR-GFP expressing U20S cells were used here. Dexamethasone was the positive control for translocation and data normalization. Detection of nuclear translocation was performed in 1536-well plates using the Acumen laser scanning plate cytometer (TTP LabTech). Validation of this assay and a detailed protocol have been described.
NCGC Assay Protocol Summary:
GR-GFP U2OS cells were maintained in DMEM with Glutamax and high glucose, 1% v/v penicillin-streptomycin, and 0.5 mg/mL Geneticin. For cell culture, 10% […] fetal bovine serum (FBS) was used (Invitrogen #26140-079). For cell plating 10% dextran, charcoal-stripped FBS (Hyclone SH30068.03) was used. U2OS cells were trypsin treated, suspended in medium, and passed through a 40 um basket filter. The cells were seeded at 600 cells/5 uL/well into clear-bottom black sided 1536-well plates and incubated for approximately 20 hrs, 37degC, 5%, CO2 in a tissue culture incubator. Twenty-three nL of compound was delivered by pin tool and the plates were incubated as above for 2 hrs. The compounds were tested as a 7-point titration ranging from 46 uM to 0.6 nM. The cells were fixed using the Kalypsys Washer/Dispenser station. The fixing protocol involved aspiration of the cell media, addition of 6 uL/well of PBS, aspiration of PBS, addition of 5uL/well of 100% methanol, aspiration of methanol, and addition of 3 uL/well PBS with 1.5 uM propidium iodide (PI). The plates were read by the Acumen Explorer using a 1 x 8 um scan of the whole well area. PI fluorescence triggered the collection of PI and GFP signals. A nuclei population was defined by a 10 to 100 um width and depth filter that eliminated small and large fluorescent particles. Two subpopulations of nuclei were then defined by peak intensity of GFP fluorescence to obtain translocated and untranslocated objects. The number of translocated objects was used for data normalization.
Keywords: NIH Roadmap, MLSCN, MLI, MLSMR, sOGT, qHTS, NCGC
Potency is the fitted concentration of half-maximal effect.

Sequence of Glucocorticoid receptor (Homo sapiens) (P04150 whole entry, looked up): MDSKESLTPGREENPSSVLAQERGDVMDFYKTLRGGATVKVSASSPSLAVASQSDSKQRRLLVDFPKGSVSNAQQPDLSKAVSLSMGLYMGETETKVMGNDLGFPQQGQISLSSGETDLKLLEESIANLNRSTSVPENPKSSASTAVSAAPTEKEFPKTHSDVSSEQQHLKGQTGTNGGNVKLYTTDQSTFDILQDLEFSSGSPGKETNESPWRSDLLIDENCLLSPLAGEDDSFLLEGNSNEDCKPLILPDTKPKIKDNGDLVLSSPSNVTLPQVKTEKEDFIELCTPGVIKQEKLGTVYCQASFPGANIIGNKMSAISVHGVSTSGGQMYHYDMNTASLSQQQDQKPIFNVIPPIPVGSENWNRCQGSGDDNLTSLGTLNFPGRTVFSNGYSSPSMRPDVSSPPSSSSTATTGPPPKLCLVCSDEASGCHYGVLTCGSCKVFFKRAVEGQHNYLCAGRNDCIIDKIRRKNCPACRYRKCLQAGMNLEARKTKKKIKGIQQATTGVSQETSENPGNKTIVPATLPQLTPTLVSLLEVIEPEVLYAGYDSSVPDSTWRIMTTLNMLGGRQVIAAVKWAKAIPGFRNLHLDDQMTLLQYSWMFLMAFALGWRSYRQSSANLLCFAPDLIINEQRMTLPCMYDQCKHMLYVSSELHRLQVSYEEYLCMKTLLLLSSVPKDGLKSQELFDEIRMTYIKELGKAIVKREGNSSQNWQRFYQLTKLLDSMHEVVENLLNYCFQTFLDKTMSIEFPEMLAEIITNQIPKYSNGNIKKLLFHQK

SMILES	Potency
COc1cnc(NS(=O)(=O)c2ccc(N)cc2)nc1	> 20.6 µM
COc1ccccc1OCC(O)COC(N)=O (configuration not stated)	> 20.6 µM
CNNCc1ccc(C(=O)NC(C)C)cc1	> 20.6 µM
CCN(CC)CC#CCOC(=O)C(O)(c1ccccc1)C1CCCCC1 (configuration not stated)	> 20.6 µM
C1CCC(C(CC2CCCCN2)C2CCCCC2)CC1 (configuration not stated)	> 20.6 µM
CC[C@H](NC(C)C)[C@H](O)c1ccc(O)c2[nH]c(=O)ccc12	> 46 µM
N[C@@H](Cc1ccc(O)c(O)c1)C(=O)O	> 46 µM and > 20.6 µM
CCCCOc1ccc(CC(=O)NO)cc1	> 20.6 µM
NNC(=O)c1ccncc1	> 20.6 µM
CC[C@H](C)C(=O)O[C@H]1C[C@@H](C)C=C2C=C[C@H](C)[C@H](CC[C@@H]3C[C@@H](O)CC(=O)O3)[C@H]21	> 20.6 µM
CCC(=O)O[C@]1(C(=O)CCl)[C@@H](C)C[C@H]2[C@@H]3CCC4=CC(=O)C=C[C@]4(C)[C@@]3(F)[C@@H](O)C[C@@]21C	< 5.9e-06 µM (active)
CC(C)(Sc1cc(C(C)(C)C)c(O)c(C(C)(C)C)c1)Sc1cc(C(C)(C)C)c(O)c(C(C)(C)C)c1	> 20.6 µM
COc1cc(NS(=O)(=O)c2ccc(N)cc2)nc(OC)n1	> 20.6 µM
Nc1[nH]c(=O)ncc1F	> 20.6 µM
NC(=O)c1cccc(N)c1	> 46 µM
Cc1cccc(Nc2ccncc2S(=O)(=O)NC(=O)NC(C)C)c1	> 20.6 µM
CCCOc1ccc(C(=O)OCCN(CC)CC)cc1N	> 20.6 µM
COc1ccc2c(c1)c(CC(=O)OCC(=O)O)c(C)n2C(=O)c1ccc(Cl)cc1	> 20.6 µM
CC1=CC(=O)c2ccccc2C1=O	> 20.6 µM

SMILES	Potency
COC(=O)Nc1nc2ccc(C(=O)c3ccccc3)cc2[nH]1	> 20.6 µM
COC(=O)Nc1nc2ccc(Sc3ccccc3)cc2[nH]1	> 20.6 µM
COc1cc2ncnc(Nc3cccc(Cl)c3)c2cc1OC	> 46 µM
Cn1c(=O)c2c(ncn2CC(O)CO)n(C)c1=O (configuration not stated)	> 20.6 µM
O=c1oc2c(O)c(O)cc3c(=O)oc4c(O)c(O)cc1c4c23	> 46 µM
Cc1cccc(N(C)C(=S)Oc2ccc3ccccc3c2)c1	> 20.6 µM
Nc1ccc(S(=O)(=O)Nc2ccccn2)cc1	> 20.6 µM
N[C@@H](C(=O)N[C@@H]1C(=O)N2C(C(=O)O)=C(Cl)CS[C@H]12)c1ccccc1	> 20.6 µM
CC1=NN(c2ccccc2)C(=O)C1	> 46 µM and > 20.6 µM
N=C(N)c1ccc(OCCCCCOc2ccc(C(=N)N)cc2)cc1	> 20.6 µM
COc1ccc2cc3[n+](cc2c1OC)CCc1cc2c(cc1-3)OCO2	> 20.6 µM
Cc1cc(NS(=O)(=O)c2ccc(N)cc2)no1	> 20.6 µM
CCc1cc(C(N)=S)ccn1	> 20.6 µM
CCn1cc(C(=O)O)c(=O)c2cc(F)c(N3CCNCC3)cc21	> 20.6 µM
Nc1nc(F)nc2c1ncn2[C@@H]1O[C@H](CO)[C@@H](O)[C@@H]1O	> 20.6 µM
NC(N)=NC(N)=NCCc1ccccc1	> 20.6 µM
OCc1ccc(-c2nn(Cc3ccccc3)c3ccccc23)o1	> 46 µM
Cc1ccc(S(=O)(=O)N[C@@H](Cc2ccccc2)C(=O)CCl)cc1	> 46 µM
